# High-throughput results deposited in PubChem BioAssay by Buhrlage Lab, Dana-Farber Cancer Institute and Novartis Institutes for BioMedical Research (Cambridge, Mass).
# Only some compounds are listed: those with a hit (about 11% of all), similar ones and a draw of the others.
# USP30 block: inhibitors of human USP30 deubiquitinase; Ubiquitin carboxyl-terminal hydrolase 30 (Homo sapiens), Q70CQ3; purified USP30, Ub-rhodamine cleavage fluorescence; inhibition, % at 25 µM; actives 5.3% (n = 47,000); AID 1645860, 2021
# Target sequence (Q70CQ3 whole entry, looked up): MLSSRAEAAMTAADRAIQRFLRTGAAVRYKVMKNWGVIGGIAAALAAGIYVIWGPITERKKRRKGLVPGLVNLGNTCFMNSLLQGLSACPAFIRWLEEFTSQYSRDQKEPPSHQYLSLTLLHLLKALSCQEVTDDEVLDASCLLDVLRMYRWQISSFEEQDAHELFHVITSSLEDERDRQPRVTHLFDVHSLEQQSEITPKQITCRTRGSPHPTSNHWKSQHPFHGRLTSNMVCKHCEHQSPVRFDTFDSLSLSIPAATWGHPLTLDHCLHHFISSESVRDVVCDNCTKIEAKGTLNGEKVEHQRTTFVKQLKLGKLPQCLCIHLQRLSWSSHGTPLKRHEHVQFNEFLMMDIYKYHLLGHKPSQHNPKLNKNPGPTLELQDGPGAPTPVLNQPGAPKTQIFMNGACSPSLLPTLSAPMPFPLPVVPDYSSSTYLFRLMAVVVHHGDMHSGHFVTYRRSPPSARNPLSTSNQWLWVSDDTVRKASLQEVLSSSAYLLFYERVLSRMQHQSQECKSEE
# USP28 inh: inhibitors of human USP28 deubiquitinase; purified USP28, Ub-rhodamine cleavage fluorescence, 30 min; inhibition, % at 25 µM; actives 3% (n = 47,000); AID 1645857, 2021
# OTUD3 block: inhibitors of human OTUD3 deubiquitinase | OTU domain-containing protein 3 (Homo sapiens), Q5T2D3 | AID 1645858, 2021 | actives 0.7% (n = 47,000) | inhibition, % at 25 µM | purified OTUD3, Ub-rhodamine fluorescence, 2 h
# USP17 block: inhibitors of human USP17 deubiquitinase | actives 6.5% (n = 47,000) | inhibition, % at 50 µM | purified USP17, Ub-rhodamine cleavage fluorescence, 3 h | Ubiquitin carboxyl-terminal hydrolase 17-like protein 5 (Homo sapiens), A8MUK1 | AID 1645855, 2021
# * hit, by the source's call; x = no result given. Rule as the data show it: active = inhibition above about 30%; inactive = the rest.
SMILES,USP30 block,USP28 inh,OTUD3 block,USP17 block
c1ccc(Cc2nn3c(-c4ccncc4)nnc3c3ccccc23)cc1,36.0*,0.7,8.2,48.8*
Cc1ccccc1CCNC(=O)c1cc(C2CC2)nc2c1cnn2C(C)C,-10.3,19.2,-0.5,-51.3
COc1ccc(NC(=O)COc2ccc(C(=O)c3ccccc3)cc2)c(OC)c1,23.5,-2.6,1.7,11.9
CCOc1cc2c(cc1OCC)C1CC(=O)N(c3ccc(CC)cc3)C(=O)N1CC2 (stereo not drawn),14.5,9.4,2.8,6.1
CCCCn1c(=O)c(CCC(=O)OCC(=O)Nc2ccc3c(c2)OCCO3)nc2ccccc21,-3.9,61.5*,-0.3,-12.1
O=C(Cn1c(=O)n(CCCC(=O)N2CC=C(c3ccccc3)CC2)c(=O)c2ccccc21)NCCC1=CCCCC1,16.9,-2.1,37.4*,52.2*
COc1ccc(NC(=O)CN2C(=O)c3ccccc3Sc3ccc(C(=O)N4CCCC4)cc32)c(OC)c1,48.6*,29.1,20.8,54.6*
COc1ccc(OC)c(NC(=O)c2ccc(-n3nnnc3SC)cc2)c1,17.4,16.4,-5.0,80.0*
NC(=O)c1ccc(NC(=O)Cc2cc(-c3ccc(F)cc3)on2)cc1,-41.0,-8.2,-19.4,39.1*
CCN(c1ccccc1)S(=O)(=O)c1ccc(Cl)c(C(=O)Nc2nc3c(s2)CCCC3)c1,-174.8,-27.9,-44.6,-9.8
COc1cccc2[nH]c(C(=O)N3CCC(n4c(C)nc5cccnc54)CC3)cc12,-0.2,3.3,-3.9,-4.0
O=C(CCc1nnc2n(Cc3ccccc3)c(=O)c3ccccc3n12)N1CCN(c2ccccn2)CC1,60.1*,26.2,20.7,34.8*
CC(C)n1nccc1-c1cncc(C2CCCN(S(C)(=O)=O)C2)n1 (stereo not drawn),-0.8,-9.9,-6.2,5.4
Cc1ccc(C(=O)Nc2cc3c4c(c2)CC(=O)N4CCC3)cc1,-27.4,55.5*,-10.5,x
O=c1c(Nc2cccc(F)c2)nc2ccncc2n1Cc1ccccc1,24.1,-3.0,-9.1,66.6*
CC(=O)N1CCc2cc(CNS(=O)(=O)c3ccccc3)ccc21,17.0,8.9,8.0,2.9
c1ccc(CCSc2ncnc3c2sc2nc(-c4ccccc4)c4c(c23)CCC4)cc1,-128.2,-24.5,-18.2,9.6
NC(=O)c1nc(C(=O)N2CCN(c3ccc(F)cc3)CC2)cs1,x,x,2.5,-8.9
CC(C)(C)CC(=O)N1CCc2cc(-c3csc(NC(=O)CN4CCCCCC4)n3)ccc21,-7.1,-6.7,-7.5,-3.1
Cn1c(=O)c2c(nc3n(-c4ccc(F)cc4)c(-c4ccc(Br)cc4)cn23)n(C)c1=O,0.9,0.0,-4.1,5.7
COc1cccc2sc(N3CCN(c4nc5ccccc5s4)CC3)nc12,-13.1,-8.1,-5.4,77.1*
Nc1ccc2oc(-c3cccc(-c4nc5cc(N)ccc5o4)n3)nc2c1,68.3*,47.9*,39.7*,52.9*
CC(NC(=O)[C@H](NC(=O)C1CCN(C(=O)[C@H](N)Cc2ccccc2)CC1)C(C)C)c1ccccc1 (stereo partly drawn),30.6*,6.6,10.0,1.3
O=C(c1ncn2c1CNS(=O)(=O)c1ccccc1-2)N1CCCC1,-14.8,-1.7,-9.4,-11.3
O=C(COC(=O)[C@@H]1CCCN1S(=O)(=O)c1ccc(Cl)cc1)Nc1ccccc1,-0.7,-2.7,-3.3,-5.3
SMILES,USP30 block,USP28 inh,OTUD3 block,USP17 block
COc1ccc(CN(Cc2cc3cc(OC)c(OC)cc3[nH]c2=O)C(=O)Nc2ccccc2Cl)cc1,-17.9,-6.2,-9.3,0.8
Cc1noc(C)c1CC(=O)Nc1ccc(C(F)(F)F)cc1,-8.4,0.0,-0.4,-8.8
COc1cc2oc(=O)cc(CN3CCCCC3)c2cc1OC,2.2,-3.5,-2.0,45.4*
Cn1nc(C2CCN(C(=O)c3cc(F)cc(F)c3)CC2)c2nccnc21,-9.8,6.7,-3.1,2.1
Cc1ccc(Cn2ccc3nc(N4CCN(C)CC4)ncc3c2=O)cc1,25.4,2.8,1.2,13.0
O=C(Nc1ccc(F)cc1F)c1csc(-c2ccccc2)n1,20.8,15.3,11.2,82.6*
Cc1ccc(N2CC(C(=O)Nc3cccc(-c4noc(C)n4)c3)CC2=O)cc1 (stereo not drawn),5.1,-2.2,-1.0,11.0
Cc1nn(-c2ccccc2)c(C)c1NC(=O)c1cnn(Cc2ccccc2)c1,16.6,31.2*,15.1,16.7
Cc1nn(-c2ccc3nncn3n2)c2c1C(c1ccc(C(C)C)cc1)CC(=O)N2 (stereo not drawn),44.9*,16.3,12.2,18.9
CC(NC(=O)[C@@H]1Cc2c([nH]c3ccccc23)C2c3ccccc3C(=O)N21)c1ccccc1 (stereo partly drawn),-5.2,11.1,-0.1,-1.9
COc1cccc(NC2=NS(=O)(=O)c3ccccc32)c1,41.3*,23.4,14.6,40.8*
CCOC(=O)c1[nH]c2c(c1Cc1ccccc1)C(=O)CC(C)(C)C2,0.0,-11.6,-7.3,42.4*
CC1CCN(C(=O)C2CCN(c3nc4ccc(-c5cncnc5)nc4s3)CC2)CC1,-0.3,13.8,5.5,8.9
O=c1c2c(-c3ccccc3)csc2ncn1Cc1ccc2c(c1)OCO2,17.4,39.8*,3.6,6.4
CCCCC/C=C/C(O)C(O)/C=C/c1ccc(Cl)c(O)c1CO (stereo not drawn),-63.7,6.2,-12.9,30.9*
Cc1cccc(NC(=O)CSc2ncnc3c2sc2nc(CC(C)C)c4c(c23)CCC4)c1,34.1*,9.1,10.9,73.9*
O=C(COC(=O)C1CCCN1S(=O)(=O)c1ccc(Cl)cc1)Nc1ccc2c(c1)OCO2 (stereo not drawn),33.1*,30.0,15.0,22.4
O=C(C1CCC1)N1CC(c2nc(-c3cnccn3)no2)C1,7.2,6.0,13.0,2.5
Cc1ccc(C(C(=O)NCc2ccc3c(c2)OCO3)N(C(=O)c2ccc3c(c2)OCCO3)c2cc(C)cc(C)c2)cc1 (stereo not drawn),-26.9,-4.1,-7.1,3.9
CC(NC(=O)c1ccc2ccccc2n1)c1ccccc1 (stereo not drawn),44.0*,22.5,23.2,18.5
Cc1cc(C(=O)N2CCC(C(=O)Nc3ccc4c(c3)OCO4)CC2)c2ccccc2n1,-20.7,-13.0,-8.2,10.3
Cc1noc(C)c1CN1CC[C@H]2O[C@H](C(=O)NCc3ccco3)CC[C@H]21,-3.5,-2.3,33.1*,-40.4
N#Cc1ccc(NC(=O)Nc2cccn(Cc3ccc(F)cc3)c2=O)cc1,25.8,84.4*,19.8,93.4*
COc1ccc(CCn2c(-c3ccc(C)cc3)nc3c(c(=O)c4ccccc4n3C)c2=O)cc1,-27.8,-7.3,-3.2,-12.7
CCc1ccc(S(=O)(=O)Nc2cccc(N3CCCS3(=O)=O)c2)cc1,-30.0,-4.3,-5.8,-3.3
SMILES,USP30 block,USP28 inh,OTUD3 block,USP17 block
CCOc1ccc(NS(=O)(=O)c2ccc(NC(=O)Nc3ccccc3)cc2)cc1,82.9*,48.7*,-8.3,9.5
CC(C)C(=O)O[C@H]1[C@H](C)C(=O)O[C@@H](C)[C@@H](NC(=O)c2cccc(NC=O)c2O)C(=O)O[C@@H]1C,35.2*,17.8,17.9,45.4*
CC1CCN(S(=O)(=O)c2nn(Cc3ccccc3)cc2C(=O)O)CC1,11.3,1.1,-0.8,1.5
c1ccc(-c2cc(Nc3c4c(nc5ccccc35)CCCC4)n[nH]2)cc1,-45.1,-13.9,-16.8,43.5*
O=C(Cn1cc(C(=O)c2ccccc2)c(=O)c2cc3c(cc21)OCCO3)Nc1ccc2c(c1)OCO2,-29.6,4.7,-6.9,-0.6
Cc1cc2nc(NCC3CCCO3)c3ccccc3n2n1 (stereo not drawn),3.0,-3.4,0.1,-16.0
Cc1ccc(Sc2ccc(C#N)cc2NC(=O)c2ccccc2C)cc1,40.9*,1.6,8.1,-4.3
